Compound activity: PubChem, National Center for Advancing Translational Sciences (NCATS)
ATXN2 expr inh: reduces ATXN2 reporter expression in HEK-293 cells; HEK-293 ATXN2-luciferase reporter, luminescence, 24 h; Potency, µM (top dose mostly 57 µM), without a hit: top-dose activity change, negative = inhibition, usual class: inhibitors; 360,000 compounds, 0.72% hits; AID 1745845; note: % is set by controls: 0 for no effect and ±100 for the full control effect; nearly all actives have a fitted effect of over 55% in size
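qHTS (up to 57 uM final) was run with 24 h compound exposure of reporter cells at 37 °C. Each well was multiplexed: SteadyGlo luminescence measured ATXN2-luciferase expression after a fluorogenic Gly-Phe-AFC viability readout (25 uM final).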
S2 tox: reduces viability in counter-screen for ATXN expression inhibitors | S2 cells (HEK-293 line with an ATXN2-luciferase reporter) viability, CellTiter-Fluor protease fluorescence, 24 h | Potency, µM (series often up to 56.7 µM), usual class: cytotoxic | 400,000 compounds, 0.49% hits; note: nearly all actives have a fitted effect of over 40% in size
RORg inh: blocks mouse ROR gamma transcriptional activity; Potency, µM (titrated, usually from 53.6 µM), for inactives: at the highest dose activity change, negative = inhibition, usual class: inhibitors; AID 2551; P51450; 310,000 compounds, 5.4% hits; Drosophila S2 Gal4-RORgamma UAS-luciferase reporter, 20 h; note: % is set by controls: 0 for no effect and ±100 for the full control effect; nearly all actives have a fitted effect of over 60% in size
Target sequence (P51450 whole entry, looked up, the tested form may be a part): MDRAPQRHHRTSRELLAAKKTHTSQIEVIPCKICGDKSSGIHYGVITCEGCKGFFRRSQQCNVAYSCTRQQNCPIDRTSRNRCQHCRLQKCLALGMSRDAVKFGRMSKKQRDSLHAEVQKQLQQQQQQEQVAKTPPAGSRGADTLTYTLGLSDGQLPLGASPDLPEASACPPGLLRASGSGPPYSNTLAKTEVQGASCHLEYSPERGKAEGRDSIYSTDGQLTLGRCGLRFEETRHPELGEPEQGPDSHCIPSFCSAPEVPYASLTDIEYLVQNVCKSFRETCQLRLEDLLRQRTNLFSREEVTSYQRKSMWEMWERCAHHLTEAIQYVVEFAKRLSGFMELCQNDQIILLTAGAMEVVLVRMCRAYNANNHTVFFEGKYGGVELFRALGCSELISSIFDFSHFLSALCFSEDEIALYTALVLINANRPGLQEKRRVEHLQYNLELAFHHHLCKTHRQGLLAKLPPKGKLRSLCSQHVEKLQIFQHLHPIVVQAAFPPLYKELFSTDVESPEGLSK
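A Gal4/UAS one-hybrid system in insect cells: metallothionein-promoter Gal4–ROR gamma fusion plus Photinus luciferase reporter. Copper sulfate 700 uM final, 20 hr ambient incubation, luminescent detection after 10 min with reagent.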
Gal4-VP16 FLuc: counter-screen for ROR gamma inhibitors: Gal4-VP16 reporter. Drosophila S2 Gal4-VP16 UAS-luciferase, luminescence, 20 h. Potency, µM (titrated, usually from 53.6 µM), for the others: at the highest dose activity, negative = inhibition, usual class: inhibitors. 310,000 compounds, 3.5% hits. AID 2546;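 note: Gal4-VP16 expression switched on by copper sulfate through the metallothionein promoter; % is set by controls: 0 for no effect and ±100 for the full control effect; nearly all actives have a fitted effect of over 50% in size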
HepG2 viability: counter-screen for TGF-b inhibitors: cytotoxicity in HepG2 cells | HepG2 CAGA-GFP viability, ATP luminescence, 18 h | Potency, µM (top dose mostly 46.1 µM), for the others: top-dose activity change, negative = cytotoxicity, actives largely listed as cytotoxic | 410,000 compounds, 0.76% hits
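CellTiter-Glo luminescence gave cytotoxicity after 18 hours at 37 degrees C. The cells were HepG2 CAGA-GFP in 1% FBS DMEM, stimulated with 500 pg/mL TGF-beta after compound addition. %Activity was normalised to no-cell wells (complete cell-killing) and DMSO (no toxicity), and curves were fitted and classified.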
TGFb inhibitor: blocks TGF-b signaling; HepG2 CAGA-GFP TGF-b/SMAD3 reporter, GFP fluorescence, 18 h; TGF-beta stimulated, 500 pg/mL final; Potency, µM (doses to about 46.1 µM), for inactives: at the highest dose activity, negative = inhibition, most hits filed as inhibitors; 410,000 compounds, 1.2% hits; AID 588855; note: % is set by controls: 0 for no effect and ±100 for the full control effect; nearly all actives have a fitted effect of over 65% in size
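Smad-responsive CAGA-GFP expression was quantified in HEPG2 cells exposed to compounds and 500 pg/mL final TGF-beta for 18 h at 37 degrees C; unstimulated wells defined full inhibition.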
The depositor's hits bear a star; i = inactive; ? = inconclusive; nt = not tested or not shown; [ ] = remark or other dose. In the library only some 6.3% were active in any assay of this set; here they are far more common. Calls come from the whole dose curve; as a rule, active = well fitted curve in the direction sought with a large enough effect; inconclusive = small, poorly fitted or top-dose-only effect, or another doubt; inactive = no such curve, though single readings can be large; an effect the other way counts as inactive or inconclusive. Potency is the fitted concentration of half-maximal effect.

SMILES	ATXN2 expr inh	S2 tox	RORg inh	Gal4-VP16 FLuc	HepG2 viability	TGFb inhibitor
Nc1ccc(C#Cc2ccccc2)cc1	9%	i	18%	8%	-28%	-1%
NC(=O)c1ccccc1N/C=C/C(=O)c1ccc(Cl)cc1Cl	4%	i	0.63µM*	4µM*	-35%	13%
S=C1NC2=C(CCCC2)C2(CCCCC2)N1	-8%	i	2µM*	1.8µM*	9%	3%
COc1cccc(/C=N/NC(=O)C(C)n2nc(C)c([N+](=O)[O-])c2C)c1O (stereo not drawn)	25µM*	?	0.18µM*	0.04µM*	-7%	-1%
CCc1cccc(C)c1NC(=S)N(CCN(C)C)Cc1cccs1	-33%	i	11µM*	-9%[10 µM]	5%	-4%
Oc1ccc(O)c(Cc2nc3ccccc3[nH]2)c1	19%	i	16µM*	-29%	-12%	5%
Cc1ncc2c(c1CNC(=O)c1ccc3c(c1)OCO3)CCN(C(=O)c1ccoc1)C2	nt	i	nt	nt	nt	nt
COCC(=O)N1CCC2(CC1)CN(c1cccc(-c3ccccc3)c1)C2	nt	nt	9%	1%	nt	nt
COc1cc(NC(=O)Nc2nc(C(N)C3CCCCC3)cs2)cc(OC)c1OC (stereo not drawn)	?	?	nt	nt	11µM*	?
N#CC1=C(N)NC(=S)C(C(N)=O)C1c1ccc([N+](=O)[O-])cc1 (stereo not drawn)	-13%	i	?	13µM*	-1%	15%
Cc1cc(C)nc(Nc2ncc(O)n2-c2ccc(C)c(Cl)c2)n1	3%	i	11µM*	?	-2%	-8%
CCn1c(CSc2nc3ccccc3s2)nc2ccccc21	4%	i	10µM*	?	-17%	?
Cc1ccc2nc3c(c(Nc4ccc(O)cc4)c2c1)CCC3	nt	?	-3%	5%	-38%	?
O=C(NCc1ccccn1)c1nn(-c2ccccc2F)nc1CO	nt	nt	nt	nt	-6%	0%
c1ccc(-c2nc(-c3cccc4ccccc34)c(Nc3ccc4ccccc4c3)o2)cc1	nt	nt	5.6µM*	1%	nt	nt
O=C(CC1C[C@H](C(=O)N2CCCCC2)[C@@]2(CCc3ccccc3)c3[nH]c4ccccc4c3CCN2C1=O)NCCc1ccccn1 (stereo partly drawn)	10%	i	nt	nt	1%	?
Cc1ccc(NC(=O)CN(C)C2CCCCC2)cc1Br	-12%	i	-13%	-7%	-28%	5%
CC1(C)CC(=O)C(C(C#Cc2ccccc2)C2=C(O)CC(C)(C)CC2=O)=C(O)C1	?	?	?	-63%	-50%	?
COc1ccccc1C(CNC(=O)c1oc2ccccc2c1C)N1CCCC1 (stereo not drawn)	9%	i	nt	nt	-2%	9%
CC(=O)c1ccc(Nc2cc(C)nc3c(C)cc(C)cc23)cc1	?	nt	?	?	-95%	11µM*
O=C(CCC(=O)Nc1cc(C(F)(F)F)ccc1Cl)N/N=C\c1cc([N+](=O)[O-])ccc1O	?	?	2.5µM*	8.9µM*	-20%	-18%
CC(C)(C)n1c(O)c2n(c1=O)Cc1ccccc1N=C2c1ccccc1	0%	i	nt	nt	-47%	-23%
Cc1cc(C)nc(NC(=S)Nc2ccccc2)n1	10%	i	-2%	4%	41%	?
CCCNC(=O)c1ccc2c(c1)N=C(CCC)c1ccccc1S2	-37%	?	nt	nt	-28%	8.9µM*
CCN(Cc1ccccc1)C(=O)Cn1c(=O)cc(C)c2c(C)nn(-c3cccc(F)c3)c21	9%	i	nt	nt	-2%	19%
SMILES	ATXN2 expr inh	S2 tox	RORg inh	Gal4-VP16 FLuc	HepG2 viability	TGFb inhibitor
COc1cc(/C=N/NC(=S)NC2CC3CCC2C3)ccc1O (stereo not drawn)	11%	?	2µM*	5µM*	-73%	?
CN(C)/C=C1\Oc2ccc3ccccc3c2C1=O	17%	nt	20%	-7%	-11%	-23%
Cc1c(C2(O)CCCCC2)[nH]c2cc(C(F)(F)F)ccc12	?	nt	nt	nt	-90%	?
CCCCSCCCNC(=S)Nc1ccccc1C	-13%	i	2.5µM*	?	-20%	-12%
Cc1nn(-c2ccccc2)c(Cl)c1/C=N/O	nt	?	9%	-4%	1%	6%
O=C(NCCc1ccccn1)c1cnn(-c2ncc3c(n2)-c2ccccc2CC3)c1C1CC1	nt	i	nt	nt	nt	nt
CCOCCCNC(=O)c1cc(Sc2cccc(Cl)c2)nc2ccccc12	-21%	i	nt	nt	-29%	-1%
Cc1cc(N/N=C/c2ccccc2Br)nc2ccccc12	28%	?	0.56µM*	16µM*	-4%	?
Cc1cccc(NC(=O)c2ccc3c(c2)OCCO3)c1	-37%	i	?	?	-29%	-1%
Cc1cc(O)c(C(C)C)cc1N=Cc1ccccc1[N+](=O)[O-]	18µM*	?	nt	nt	-4%	4%
CCOC(=O)/C(=N\Nc1ccc(Cl)cc1)Sc1nnc(-c2ccc(OC)cc2)n1C	-10%	i	4.5µM*	6.3µM*	7%	-7%
N[C@H](C(=O)O)c1ccc(O)cc1	1%[25.6 µM]	i	nt	nt	nt	nt
COc1ccc(NC(=O)C(C)n2nnc3sc(-c4ccccc4)cc3c2=O)cc1Cl (stereo not drawn)	5%	?	nt	nt	-3%	-27%
Cc1cc(NC(=O)c2ccccc2F)n(-c2nc3ccccc3[nH]2)n1	1%	i	1.1µM*	4.5µM*	-30%	-5%
CCCCC(=O)Nc1ccc(C(=O)N(CC)c2ccccc2C)cc1	?	i	2.2µM*	-1%	0%	0%
COc1cccc(/C=N/n2c(C3CCCCC3)n[nH]c2=S)c1OC	3%	i	3.2µM*	7.1µM*	-47%	-15%
Cc1ccc(COc2ccsc2-c2n[nH]c(=S)n2C)cc1	nt	nt	2.8µM*	7.1µM*	7%	1%
CCc1cccc(Nc2c3c(nc4ncnn24)CCC3)c1	nt	i	10µM*	16µM*	-6%	-3%
COc1ccccc1CNC(=S)NC1CCCCC1	-19%	i	2.2µM*	10µM*	-7%	5%
